Measurements reported in PubChem BioAssay AID540333 (Southern Research Specialized Biocontainment Screening …, 2011).
Among all 10,000 compounds or so, about 320 (3.2%) were called active. This is one part of a sample in which actives are shown more often than they occur. Unmarked numbers belong to inactive results. Cut-off read from the data, not from the text of the source: active = CPE inhibition mostly above about 9.1% (no sharp cut-off); inactive = mostly below about 7.2%.

Experiment: antivirals protecting cells from dengue CPE – CPE readout, HTS (AID 540333)
Conditions: Dengue virus CPE inhibition in host cells, at 20 µM; hits give high values

SMILES	CPE inhibition
CC(=O)c1ccc(NC(=O)CN2C(=O)/C(=C/C=C/c3ccccc3)SC2=S)cc1	0.165%
C[C@@H](NC(=O)c1nc[nH]c1C(=O)OCc1ccccc1)c1ccccc1	0.97%
O=C(Nc1ccc(Cl)c([N+](=O)[O-])c1)c1ccncc1	0.365%
Cc1ccc(S(=O)(=O)N2CCCCC2)cc1C(=O)OCC(=O)NC(=O)NC12CC3CC(CC(C3)C1)C2	0.11%
Cc1ccc(OCCSCc2nnc(NC(=O)Nc3cccc(Cl)c3)s2)cc1	5.79%
COc1ccc(C(=O)/C(C#N)=N/Nc2ccccc2[N+](=O)[O-])cc1	1.92%
CC(=O)Nc1ccc(Nc2nc(C)c([N+](=O)[O-])c(Nc3ccc(NC(C)=O)cc3)n2)cc1	inactive
C=CCOC(=O)C1=C[C@@H](c2ccc(C(F)(F)F)cc2)C[C@@H](OCCCCO)O1	0.15%
COCCNC(=S)N/N=C(\C)c1ccccc1OC	0.125%
CC(C)CCNC(=O)c1onc(CSc2ccccn2)c1C(=O)NCCC(C)C	25.9% (active)
S=C(N/N=C/c1ccc(Cl)cc1)N1CCOCC1	inactive
CCC(=O)NC(c1ccccc1Cl)c1c(O)ccc2ccccc12 (stereo not given)	4.07%
COc1cc(C(=O)OCC(=O)Nc2ccc(SC(F)F)cc2)cc(OC)c1OC	inactive
CC1=CC(C)(C)N(C(=O)CSc2nnc(N)s2)c2ccccc21	0.04%
CCc1ccc(OCC(=O)N2c3ccccc3CCc3ccccc32)cc1	14.2% (active)
O=C(CSc1ccc(Cl)cc1)Nc1cccc(-c2nnc(-c3ccco3)o2)c1	0.905%
CC1(C)CC(=NOC(=O)c2ccccc2)CC(C)(C)N1O	3.8%
COC(=O)c1ccccc1NC(=S)N(Cc1ccc2c(c1)OCO2)Cc1cc2ccc(C)cc2[nH]c1=O	33% (active)
COc1ccc(NC(=O)CCCC2CCCCC2)cc1S(=O)(=O)N1CCCCC1	0.425%
O=C(CSc1nc2ccc(Cl)cc2[nH]1)N1CCN(C(=O)c2ccco2)CC1	0.04%

SMILES	CPE inhibition
CC(NC(=S)N1CCOCC1)c1ccccc1 (stereo not given)	inactive
Cc1ccc(COc2cccc3c2CCN(Cc2ccc(F)cc2)C3=O)cc1	23% (active)
Cc1ccc(NC(=O)C(c2ccc(Cl)cc2Cl)N2CCCC2)cc1 (stereo not given)	11.5% (active)
O=C(CSCc1ccccc1)Nc1ccc(F)c(F)c1	inactive
CSc1n[nH]c2nc3c(c(=O)n12)C1(CCCC1)Cc1ccccc1-3	inactive
Cc1ccc(Oc2nc3ccccn3c(=O)c2/C=C(\C#N)C(=O)Nc2c(C)n(C)n(-c3ccccc3)c2=O)c(C)c1	0.875%
CCC(C)NC(=O)Cn1c(COc2ccc(Cl)cc2Cl)nc2ccccc21 (stereo not given)	13.4% (active)
CSCCC(NC(=O)c1ccc(Cl)cc1)C(=O)OCC(=O)Nc1cc(Cl)ccc1C (stereo not given)	0.1%
CN(CC(=O)Nc1ccc(C#N)cc1)CC(=O)Nc1ccc(N2CCOCC2)cc1	0.525%
Cc1ccc(C)c2[nH]c(=O)c(C(c3nnnn3C(C)(C)C)N3CC=C(c4ccc(F)cc4)CC3)cc12 (stereo not given)	26.9% (active)
Cc1cc(-c2n[nH]c(=S)n2/N=C/c2cccc([N+](=O)[O-])c2)n[nH]1	0.265%
CC(=O)c1ccc(N(C(=O)Cn2nnc(-c3ccccc3)n2)C(C(=O)NC2CCCCC2)c2ccccn2)cc1 (stereo not given)	4.29%
CCOP(=O)(OCC)C(Nc1ccccc1)c1cc(OC)ccc1OC (stereo not given)	inactive
CCOC(=O)c1c(NC(=O)c2ccccc2N(C)S(=O)(=O)c2ccccc2)sc2c1CCCC2	0.225%
Cc1ccc(/C=C/C(=O)OCC(=O)Nc2ccccc2Sc2ccccc2)cc1	inactive
O=C1CC(c2ccc(Cl)cc2)SC(N(c2ccccc2)c2ccccc2)=N1 (stereo not given)	23.9% (active)
O=C(CCSCCc1ccccn1)Nc1c(F)c(F)c(F)c(F)c1F	inactive
O=C1c2ccccc2NC(c2ccc(-c3cccc([N+](=O)[O-])c3)o2)N1O (stereo not given)	0.135%
Cc1ccccc1OCCNC(=O)/C=C/c1ccccc1	inactive
CCN(CC)S(=O)(=O)c1ccc(NS(=O)(=O)c2ccc(O)c([N+](=O)[O-])c2)cc1	0.085%

SMILES	CPE inhibition
O=C(CCl)N(c1ccccc1)C1CCS(=O)(=O)C1 (stereo not given)	inactive
CC(=O)CSc1ccc(C(=O)O)cn1	0.685%
O=C(CSc1nc2ccccc2c(=O)n1-c1ccc(F)cc1F)c1c[nH]c2ccccc12	2.1%
Cc1ccc(CNC(=O)c2ccc3c(c2)S(=O)(=O)c2ccccc2C3=O)o1	inactive
Cc1ccsc1-c1n[nH]c(=S)n1CC(C)C	inactive
CNC(=S)Nc1cc(Cl)ccc1Oc1ccccc1	0.98%
COc1cccc(C(Nc2ccccn2)c2c(NC(=O)c3ccco3)sc(C)c2C)c1 (stereo not given)	31% (active)
O=C(Nc1cccc(-c2nc3ccccc3s2)c1)C1=COCCO1	inactive
Cc1c(NC(=O)/C(C#N)=C/c2ccc(-c3ccccc3Cl)o2)c(=O)n(-c2ccccc2)n1C	3.41%
CS(=O)(=O)N(CC(=O)N/N=C/c1ccco1)c1ccccc1Br	0.19%
CCC(C(=O)OCC(=O)Nc1ccccc1-c1ccccc1)c1ccccc1 (stereo not given)	4.5%
CCCc1cc(=O)[nH]c(SCC(=O)N2CCN(S(=O)(=O)c3ccc4ccccc4c3)CC2)n1	inactive
CNc1nc(Nc2ccc(C)c(Cl)c2)nc(N)c1[N+](=O)[O-]	9.08% (active)
CN(C)S(=O)(=O)c1ccc(NCC2COc3ccccc3O2)c([N+](=O)[O-])c1 (stereo not given)	0.57%
CCOC(=O)C(=CNc1ccc(NC2=NCC(C)S2)cc1)C(=O)OCC (stereo not given)	10.9% (active)
CC1(C)CC(=O)C2=C(C1)NC1=C(C(=O)c3ccccc31)C2c1ccc(O)cc1 (stereo not given)	2.13%
CC(Sc1nnc(NCc2ccccc2)s1)C(=O)Nc1ccc2c(c1)C(=O)c1ccccc1C2=O (stereo not given)	4.04%
Cc1ccc(-c2nnc3ccc(SCC(=O)N4CCCc5ccccc54)nn23)cc1	inactive
COc1ccc(C(C(=O)Nc2ccc3c(c2)OCO3)N(C)C(=O)Cc2c[nH]c3ccccc23)cc1 (stereo not given)	25.8% (active)
Cc1ccc(-c2nn(-c3ccccc3)cc2/C=C/C(=O)Nc2nccs2)cc1	3.35%
